# From PubChem
# Shown are actives, neighbours in structure and some others; about 4.7% of the full set was active somewhere.
# proKLK7 act: proKLK7 (human) activation, primary screen; P49862; purified proKLK7, EDANS-DABCYL substrate fluorescence; 100% is mature enzyme control, 0% vehicle; activation, % at 7 µM; actives 0.9% (n = 370,000);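 active means activation above the mean of all tested compounds plus 3 SD, computed per campaign excluding outliers beyond control limits, cut at about 13% in these data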
# Target sequence (P49862 whole entry, looked up): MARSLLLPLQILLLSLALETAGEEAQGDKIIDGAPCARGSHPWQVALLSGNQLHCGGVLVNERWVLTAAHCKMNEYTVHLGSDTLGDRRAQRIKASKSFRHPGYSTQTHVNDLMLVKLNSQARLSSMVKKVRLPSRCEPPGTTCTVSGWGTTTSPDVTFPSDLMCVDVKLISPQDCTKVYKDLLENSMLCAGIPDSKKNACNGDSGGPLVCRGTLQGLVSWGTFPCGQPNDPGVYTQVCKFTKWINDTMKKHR
# MPTP block: permeability transition pore inhibition. isolated mouse mitochondria, Ca2+ swelling absorbance, 30 min. inhibition, % at 10 µM. actives 1.4% (n = 360,000). AID 602449;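 active means inhibition of 50% or more, scaled per plate between neutral and stimulator controls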;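 further: 0% = DMSO wells given calcium and 100% = 1 mM EGTA wells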
# rCAG binder: binds r(CAG) RNA repeats; r(CAG) RNA repeat, TO-PRO-1 dye displacement fluorescence; inhibition, % at 3 µM; actives 1.3% (n = 370,000); AID 651821;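 active means inhibition above the plate cutoff, the mean of all test compounds on that plate plus 3 SD, cut at about 35% in these data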;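 further: 0% = DMSO alone and 100% = 100 µM mitoxantrone as full dye displacement; higher means more dye released from RNA so lower well fluorescence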
# ADAM17 inh: inhibitors of human ADAM17; P78536; recombinant ADAM17, EDANS/DABCYL FRET peptide cleavage; inhibition, % at 6.95 µM; actives 0.83% (n = 370,000);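 active means inhibition above the mean of compounds lying between control limits plus 3 SD, set per campaign, cut at about 8.5% in these data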;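 further: 0% = DMSO-only wells as the low control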
# ADAM10 inh: inhibits human ADAM10; inhibition, % at 7 µM; O14672; actives 0.62% (n = 370,000); recombinant ADAM10, EDANS/DABCYL FRET peptide cleavage, 3 h;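 active means inhibition above a per-campaign cutoff equal to the mean of compounds falling between control-based bounds plus 3 SD, cut at about 20% in these data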;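 further: 0% = DMSO wells while the 100% control is not disclosed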
# DSG3 Ab inh: inhibitors of pemphigus antibody binding to human desmoglein-3 | actives 0.48% (n = 310,000) | binding (percent of control), % at 10 µM | DSG3-coupled beads, scFv-anti-DSG3-GFP binding, flow cytometry; active compounds read low | P32926;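 active means binding more than 3 SD below its plate's average and above zero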;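 further: hits lower antibody fragment binding to DSG3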
# MPTP counter: Rhodamine 123 counter-screen of mitochondrial pore hits | isolated mitochondria, membrane potential, Rhodamine 123 fluorescence | AID 624504 | actives 78% (n = 5,000) | inhibition, % at 10 µM | shares compounds with MPTP block; in the data active means inhibition above about 22%;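 further: 0% = DMSO vehicle and 100% = positive control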
# MPTP abs DR: dose response confirmation of mitochondrial permeability transition pore inhibitors; shares compounds with MPTP block; actives 58% (n = 780); AID 651561; isolated mitochondria swelling, absorbance; IC50, µM; in the data active means IC50 below about 20 µM
# MPTP cs DR: MPTP inhibitor counter-screen activity, dose response; shares compounds with MPTP block; AID 651564; actives 49% (n = 780); isolated mitochondria counterscreen, fluorescence read-out; IC50, µM; in the data active means IC50 below about 80 µM
# rCAG bind conf: r(CAG) RNA repeat binding, confirmation; inhibition, % at 3 µM; AID 652065; TO-PRO-1 dye displacement fluorescence; actives 70% (n = 4,300); shares compounds with rCAG binder;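 active means inhibition above a per-plate cutoff, the mean inhibition of sample wells plus 3 SD, cut at about 35% in these data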;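 further: loss of TO-PRO-1 fluorescence as compound displaces dye from 1x1 AA loop RNA; 0% = DMSO only wells and 100% = 100 µM mitoxantrone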
# dCAG dye counter: counter-screen for rCAG RNA binders: DNA CAG dye complex inhibitors; shares compounds with rCAG binder; d(CAG) DNA oligo TO-PRO-1 dye displacement, fluorescence; inhibition, % at 3 µM; actives 94% (n = 4,300);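 active means inhibition above its plate's cutoff, the mean test-well inhibition plus 3 SD, cut at about 4.8% in these data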;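 further: 0% = DNA dye mix with DMSO and 100% = 100 µM mitoxantrone; hits displace the dye from DNA and so lower well fluorescence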
# ADAM10 confirm: human ADAM10 inhibition, confirmation. shares compounds with ADAM10 inh. actives 1% (n = 2,100). ADAM10 QFRET peptide cleavage, EDANS fluorescence. AID 743208. inhibition, % at 6.95 µM;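 active means inhibition above about 20% chosen separately for each screening run, limit read from the data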;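 further: 0% = DMSO wells and 100% = marimastat wells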
# ADAM17 counter: counter-screen for ADAM10 exosite inhibitors: inhibitors of human ADAM17; shares compounds with ADAM10 inh; ADAM17 QFRET peptide cleavage, EDANS fluorescence; inhibition, % at 6.95 µM; actives 0.5% (n = 2,100);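 active means mean triplicate inhibition above the solvent-only control wells' mean plus 3 SD, cut at about 12% in these data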;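 further: 0% = DMSO wells and 100% = marimastat wells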
# ADAM10 counter: counter-screen for ADAM17 exosite inhibitors: inhibitors of human ADAM10; shares compounds with ADAM17 inh; recombinant ADAM10, EDANS/DABCYL FRET peptide cleavage, 3 h; inhibition, % at 6.95 µM; actives 47% (n = 2,900); AID 743256;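 active means mean inhibition over the triplicate runs exceeds the activity threshold set in the earlier primary screen, cut at about 20% in these data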;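 further: 0% = DMSO wells and 100% = marimastat wells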
# ADAM17 confirm: confirmation of inhibitors of human ADAM17. shares compounds with ADAM17 inh. recombinant ADAM17, EDANS/DABCYL QFRET peptide cleavage. inhibition, % at 6.95 µM. actives 65% (n = 2,900);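 active means mean inhibition across replicates above the hit cutoff set in the primary screen, cut at about 8.5% in these data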;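 further: 0% = DMSO wells and 100% = marimastat wells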
# Starred values were filed as active, the others as inactive; · = no result given.
SMILES,proKLK7 act,MPTP block,rCAG binder,ADAM17 inh,ADAM10 inh,DSG3 Ab inh,MPTP counter,ADAM10 confirm,ADAM17 counter,ADAM10 counter,ADAM17 confirm,others
Cc1ccc(C2C3=C(CC(C)(C)CC3=O)N=C3c4ccccc4C(=O)C32)cc1 (centres undefined),1,86*,6,8.7*,3,94,63*,·,·,-16,3,
CC(C)(C)NS(=O)(=O)c1ccc(NC(=O)C(Sc2ccccc2)c2ccccc2)cc1 (centres undefined),0,65*,18,19*,41*,100,73*,7,3,44*,22*,
CCN1CCN(c2cc(SC(C)C)nc(-c3ccc(OC)cc3)n2)CC1,0,78*,-1,13*,14,99,-16,·,·,23*,15*,MPTP abs DR=10*;MPTP cs DR=62*
O=C(NNc1ccccc1Br)C(O)(c1cccc(C(F)(F)F)c1)c1cccc(C(F)(F)F)c1,-1,95*,4,25*,49*,·,74*,11,4,52*,23*,
COC(=O)[C@@]12C[C@@H](CC(=O)N3CCCCC3)C(=O)N(CCc3ccc(OC)c(OC)c3)C1=CCC(C)(C)C2,1,3,-1,-4,-8,·,·,·,·,·,·,
C=CCc1cccc(CNc2nc3ccccc3n2CCC)c1O,0,52*,2,14*,35*,·,53*,6,2,42*,23*,
CC(NC(=O)COC(=O)c1cc(NS(=O)(=O)c2ccc(Cl)c([N+](=O)[O-])c2)ccc1O)C1CC2CCC1C2 (centres undefined),0,61*,44*,8.8*,22*,98,66*,9,2,38*,17*,rCAG bind conf=58*;dCAG dye counter=22*
CN1/C(=C\C(=O)Nc2ccc(Br)cc2)C(C)(C)c2ccccc21,0,28,0,7,-4,83,·,·,·,·,·,
COC(=O)[C@]12C[C@H](CC(=O)N3CCOCC3)C(=O)N(Cc3ccccc3)C1=C[C@H](C(C)C)O[C@@H]2C1CC1,0,·,-2,-2,-1,·,·,·,·,·,·,
CC(C)C[C@H]1COc2c(Cl)cccc2S(=O)(=O)N1Cc1ccc(F)cc1F,1,·,4,1,1,·,·,·,·,·,·,
N/C(=N\S(=O)(=O)c1cc(C(F)(F)F)cc(C(F)(F)F)c1)c1ccc(Cl)cc1,0,83*,-1,9.7*,23*,·,88*,2,1,45*,19*,
O=C(CN1C(=O)CCSc2ccccc21)Nc1cccc(Cl)c1F,0,·,7,-1,-6,·,·,·,·,·,·,
COc1ccc(Oc2ccc(/C=C/C(=O)c3ccc(O)cc3)cc2[N+](=O)[O-])cc1,0,88*,37*,9.6*,16,·,66*,·,·,38*,22*,rCAG bind conf=23;dCAG dye counter=11*
